In all, about 33,000 sequences were measured (“normalized occupancy”: median about 0.075, highest 2% from about 0.095 on). For the sample, the highest values were picked, then their nearest neighbours and some sequences at random.

The target in the test is MaxL homodimer (Homo sapiens, UniProt P61244 1-160). Nature of the test: universal protein-binding microarray (PBM); PBS-based mixture, 10 nM His-tagged protein dimer, 2% milk, 200 ng/uL BSA, 50 ng/uL salmon testes DNA, 0.02% TX-100; detection with Alexa 488 anti-His antibody;; high values mean tight binding. The settings on record: protein: recombinant; tags: C-terminal His-tag (pET21a); chain copies: 2; dsDNA, one strand shown. The method in brief: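 Agilent 4 x 44 K arrays carrying the 'all 10-mer' universal design were incubated with His-tagged protein dimer at 10 nM. Protein that bound was tagged using fluorophore-conjugated anti-His antibody at 10 ng/μL, and a GenePix 4400A scanned the arrays to give an intensity for every 8-mer. Each binding occupancy value expresses an intensity relative to the top-ranked intensity.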
Chain of MaxL homodimer (P61244 whole entry): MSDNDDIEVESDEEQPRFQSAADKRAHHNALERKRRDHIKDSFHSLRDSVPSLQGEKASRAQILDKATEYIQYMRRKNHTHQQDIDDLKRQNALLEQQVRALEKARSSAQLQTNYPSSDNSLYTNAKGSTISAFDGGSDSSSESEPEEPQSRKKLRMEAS
Consider AATAGTGC, for which the binding signal was found to be 0.0733 normalized occupancy.
Regarding CCAGGTAA, the binding signal amounted to 0.0729 normalized occupancy.
Then CGCGTGTC, with 0.115 normalized occupancy; and GGGTGCTA, with 0.0789 normalized occupancy; and CCCGTGAG, with 0.0759 normalized occupancy.
For the sequence AAGGTGTC, the binding signal came to 0.0775 normalized occupancy.
Regarding ATAACATA, the binding signal was 0.0882 normalized occupancy.
Then ACATGGCA, with 0.0904 normalized occupancy; and ATAGCGTA, with 0.0819 normalized occupancy; and AAGTGTGG, with 0.0819 normalized occupancy.
Consider ATCACGCC, for which the binding signal amounted to 0.0864 normalized occupancy.
As for CGCACGCG, the binding signal was found to be 0.121 normalized occupancy.
The value for CCACGCGC was 0.157 normalized occupancy; that for CATATGGA was 0.095 normalized occupancy; that for ATGTCACG was 0.101 normalized occupancy.
The value for CGCACCAA was 0.0722 normalized occupancy.
Take ACAATGTC: the binding signal came to 0.079 normalized occupancy.
Regarding CACAATGG, the binding signal worked out at 0.0783 normalized occupancy.
As for CCCGTGGA, the binding signal stood at 0.0823 normalized occupancy.
For the sequence ACCCCATG, the binding signal is 0.102 normalized occupancy.
In the case of CCATGTGC, the binding signal is 0.209 normalized occupancy.
Take CTCCATGA: the binding signal came to 0.0798 normalized occupancy.
With GTTCCACA, the binding signal turned out to be 0.0784 normalized occupancy.
As for GGTCTTAA, the binding signal amounted to 0.075 normalized occupancy.
Take CGTCACGA: the binding signal came to 0.0766 normalized occupancy.
Consider ACAGGGAG, for which the binding signal amounted to 0.0726 normalized occupancy.
On to CAATGCCG, for which the binding signal worked out at 0.0728 normalized occupancy.
Regarding ACACCACG, the binding signal came to 0.0983 normalized occupancy.
Take CCACACAC: the binding signal was 0.0837 normalized occupancy.
With ATGTGTCA, the binding signal was 0.101 normalized occupancy.
Turning to AGGTGTCG, the binding signal was found to be 0.0793 normalized occupancy.
Turning to ATGTGTGG, the binding signal worked out at 0.0891 normalized occupancy.
In the case of GGCATGTA, the binding signal stood at 0.0812 normalized occupancy.
Turning to CCTTGTCC, the binding signal was 0.0743 normalized occupancy.
As for CATGCTCG, the binding signal was 0.106 normalized occupancy.
For the sequence AAAAGGGA, the binding signal came out at 0.0725 normalized occupancy.
The value for CACGCTGA was 0.115 normalized occupancy; that for GGACCGAC was 0.0727 normalized occupancy; that for ACCTGGCT was 0.0765 normalized occupancy.
On to AAACCACA, for which the binding signal worked out at 0.0814 normalized occupancy.
On to AAGCGTTG, for which the binding signal was 0.076 normalized occupancy.
For the sequence AAAGGCAG, the binding signal is 0.0731 normalized occupancy.
Consider AGTGACCA, for which the binding signal was 0.0753 normalized occupancy.
Consider CCACGGGG, for which the binding signal is 0.097 normalized occupancy.
In the case of CACGCAAG, the binding signal amounted to 0.0838 normalized occupancy.
Regarding CGATGCCC, the binding signal was 0.0786 normalized occupancy.
On to ATGCCCAG, for which the binding signal was found to be 0.0765 normalized occupancy.
In the case of GTCCTCAC, the binding signal stood at 0.0765 normalized occupancy.
The value for ACCACACA was 0.085 normalized occupancy; that for AAATGTAT was 0.0812 normalized occupancy.
The value for GACCACGA was 0.0865 normalized occupancy.
In the case of GCCACGCA, the binding signal was 0.0915 normalized occupancy.
As to GCAGAATA, the binding signal turned out to be 0.0753 normalized occupancy.
CATGGTCA: the binding signal worked out at 0.0991 normalized occupancy.
GTTGCCCA: the binding signal worked out at 0.0762 normalized occupancy.
As to ACTTTAAG, the binding signal amounted to 0.0722 normalized occupancy.
Turning to CCCATACC, the binding signal is 0.0872 normalized occupancy.
Turning to CGTACGCC, the binding signal was found to be 0.0757 normalized occupancy.
In the case of CCCTAACC, the binding signal was determined as 0.0758 normalized occupancy.
Consider ACATGTAC, for which the binding signal was 0.0958 normalized occupancy.
CAATGCAC: the binding signal is 0.0848 normalized occupancy.
As for ATTATGAC, the binding signal was determined as 0.0798 normalized occupancy.
For the sequence ACACGAGG, the binding signal amounted to 0.144 normalized occupancy.
As to GCGGGTCA, the binding signal was 0.0811 normalized occupancy.
Then ACTCACTC, with 0.0763 normalized occupancy.
Regarding GTGGAATA, the binding signal turned out to be 0.0822 normalized occupancy.
With TATGAGGA, the binding signal was 0.0851 normalized occupancy.
On to AGGCACCT, for which the binding signal was found to be 0.078 normalized occupancy.
GTATGCAC: the binding signal is 0.0856 normalized occupancy.
Regarding ATGATGGC, the binding signal was 0.0855 normalized occupancy.
As for ATCTCGTG, the binding signal is 0.0991 normalized occupancy.
Consider ACTAAGAC, for which the binding signal was 0.0733 normalized occupancy.
As to GACGAGAC, the binding signal was found to be 0.0761 normalized occupancy.
In the case of CTCAAATA, the binding signal amounted to 0.0761 normalized occupancy.
For the sequence CCCTAAAA, the binding signal was 0.076 normalized occupancy.
The value for AACCACTA was 0.0774 normalized occupancy.
AAATGCGA: the binding signal was found to be 0.0758 normalized occupancy.
The value for GGGTCTAC was 0.0725 normalized occupancy.
As for ATGTGTGA, the binding signal came out at 0.102 normalized occupancy.
Consider GCCTGGCA, for which the binding signal was determined as 0.0722 normalized occupancy.
In the case of GTGTGGGA, the binding signal worked out at 0.0899 normalized occupancy.
As to ACGCGTTC, the binding signal was 0.0785 normalized occupancy.
The value for GTGTGCAA was 0.0818 normalized occupancy; that for ACGGTTAA was 0.0751 normalized occupancy.
As for ACGGCGTA, the binding signal amounted to 0.0728 normalized occupancy.
With AACATGGT, the binding signal was found to be 0.0843 normalized occupancy.
For the sequence ACATGTTC, the binding signal came to 0.0965 normalized occupancy.
As for CACGAGCC, the binding signal was determined as 0.0812 normalized occupancy.
Regarding ATGATTTA, the binding signal was 0.079 normalized occupancy.
The value for AATCGTTA was 0.0761 normalized occupancy.
For ACACGCGC, the binding signal was determined as 0.112 normalized occupancy.
Take CGTGGTAG: the binding signal was found to be 0.089 normalized occupancy.
In the case of TAGATTGA, the binding signal was 0.0791 normalized occupancy.
As for GCGAGCAA, the binding signal worked out at 0.0723 normalized occupancy.
Then AGGTGGAT, with 0.08 normalized occupancy; and CATGTGCC, with 0.149 normalized occupancy.
Then CAATTATG, with 0.0802 normalized occupancy.
For CATGCCGA, the binding signal is 0.102 normalized occupancy.
Consider AGCGCGTC, for which the binding signal amounted to 0.0772 normalized occupancy.
Consider GAATGTGC, for which the binding signal stood at 0.0815 normalized occupancy.
For ACTTGTAG, the binding signal stood at 0.073 normalized occupancy.
Turning to TAATTGCA, the binding signal worked out at 0.0767 normalized occupancy.
In the case of GGAAGAGA, the binding signal came to 0.0767 normalized occupancy.
As to CTCATGAG, the binding signal amounted to 0.0946 normalized occupancy.
Consider AGGCGTGC, for which the binding signal is 0.0963 normalized occupancy.
The value for ATATGGCA was 0.098 normalized occupancy; that for CTATAGGA was 0.0753 normalized occupancy; that for ATGCATCA was 0.0872 normalized occupancy.
In the case of AATGGCAA, the binding signal came to 0.0742 normalized occupancy.
Regarding AGGGAGCG, the binding signal amounted to 0.0763 normalized occupancy.
As to ACATGAGT, the binding signal was 0.09 normalized occupancy.
Then CACGTGAG, with 0.245 normalized occupancy; and AAACGTAT, with 0.0746 normalized occupancy.
Consider AAACGTTA, for which the binding signal was 0.0739 normalized occupancy.

These data come from paper PMC4242493, “Sequence specificity incompletely defines the genome-wide occupancy of Myc”.
